Several values for one entry are separate records, joined by “and”; a condition that tells them apart may be missing. Identical values can stand only once. The panel holds about 83,000 compounds, 20% with a hit somewhere; the sample as a whole holds those more often.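 Testing used 96-well plates and a 48-hour single-concentration exposure. Example: -40 means 40% of the starting cells died.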 Activity calls are given as the source filed them. Rule for the calls: active = growth percent below 10; inactive = the rest.
Assays:
Test in all cases: NCI-60 one-dose screen, 48 h (100 = growth as untreated, 0 = no growth, -100 = all killed)
Settings in all cases: 10 µM unless noted
[1] = system: NCI-H23 lung
[2] = system: NCI-H226 lung
[3] = system: NCI-H322M lung
[4] = system: HOP-62 NSCLC
[5] = system: NCI-H460 lung
[6] = system: HOP-92 NSCLC
[7] = system: NCI-H522 lung
[8] = system: A549/ATCC NSCLC
[9] = system: 786-0 renal
[10] = system: COLO 205 colon

Row | SMILES | growth [1] | growth [2] | growth [3] | growth [4] | growth [5] | growth [6] | growth [7] | growth [8] | growth [9] | growth [10]
1 | CNc1ccc(O)cc1 | 114% (inactive) and 104% (inactive) | 85.2% (inactive) and 93.6% (inactive) | 122% (inactive) and 98.3% (inactive) | 104% (inactive) | 105% (inactive) and 115% (inactive) | 102% (inactive) | 96.3% (inactive) and 93% (inactive) | 104% (inactive) and 114% (inactive) | 109% (inactive) and 106% (inactive) | 132% (inactive) and 117% (inactive)
2 | CC1NC(C)c2ccc3ccccc3c2O1 (stereo not given) | 102% (inactive) | 102% (inactive) | 106% (inactive) | 108% (inactive) | 108% (inactive) | 101% (inactive) | 88.6% (inactive) | 106% (inactive) | 104% (inactive) | 121% (inactive)
3 | O=C1C=CC[C@H](/C=C/c2ccccc2)O1 | 37.8% (inactive) and 40.7% (inactive) | 29.8% (inactive) and -33% (active) | 25.5% (inactive) and 4.12% (active) | 64.7% (inactive) and -48.7% (active) | 4.39% (active) and -32.3% (active) | 10.3% (inactive) and -15.8% (active) | 13.9% (inactive) and 47.5% (inactive) | 12.2% (inactive) and 7.95% (active) | 48.2% (inactive) and -27.8% (active) | 57.9% (inactive) and -70.8% (active)
4 | O=C(Nc1ccccc1)OCC(CN1CCCCC1)OC(=O)Nc1ccccc1 (stereo not given) | 78.4% (inactive) and 103% (inactive) | 96.6% (inactive) and 89.9% (inactive) | 81% (inactive) and 92.2% (inactive) | 83.6% (inactive) and 110% (inactive) | 106% (inactive) and 105% (inactive) | 76.4% (inactive) | 103% (inactive) | 94.1% (inactive) and 94.4% (inactive) | 64% (inactive) and 101% (inactive) | 98% (inactive)
5 | C/C=C/C(=O)OCCCCCCCCCCCC | 105% (inactive) | 87.3% (inactive) | 114% (inactive) | 102% (inactive) | 108% (inactive) | 96.5% (inactive) | 96.3% (inactive) | 84.2% (inactive) | 95% (inactive) | 105% (inactive)
6 | O=C(N=C1C(=O)C2(CCCCC2)C2(N=C(c3ccccc3)OC2=O)C12CCCCC2)c1ccccc1 (stereo not given) | 66.9% (inactive) | 70.2% (inactive) | 96% (inactive) | 96.8% (inactive) | 69.5% (inactive) | 41.7% (inactive) | 37.9% (inactive) | 5.7% (active) | 77.7% (inactive) | 94% (inactive)
7 | O=C(O)COc1ccccc1F | 106% (inactive) | 94.2% (inactive) | 106% (inactive) | 117% (inactive) | 101% (inactive) | 96.3% (inactive) | 106% (inactive) | 110% (inactive) | 102% (inactive) | 114% (inactive)
8 | CCn1c2ccc(N(C)C)cc2c2cc(N(C)C)ccc21 | 92.1% (inactive) | 97.4% (inactive) | 95.2% (inactive) | 90.2% (inactive) | 99.8% (inactive) | 90.6% (inactive) | 77.3% (inactive) | 85.7% (inactive) | 102% (inactive) | 46.8% (inactive)
9 | C=CCN1C(=O)c2ccccc2C1=O | 103% (inactive) | 101% (inactive) | 102% (inactive) | 104% (inactive) | 101% (inactive) | 80.9% (inactive) | 86% (inactive) | 100% (inactive) | 103% (inactive) | 98.4% (inactive)
10 | COc1cc2oc3cc(=O)cc4oc(-c5ccccc5)cc(c2c2c1CCC(c1ccccc1)O2)c43 (stereo not given) | 87.8% (inactive) | 64.4% (inactive) | 101% (inactive) | 91% (inactive) | 76.2% (inactive) | 81.1% (inactive) | 86.6% (inactive) | 96.2% (inactive) | 110% (inactive) | 98.5% (inactive)
11 | Clc1ccc2c(c1)N(C1CCCN(Cc3ccccc3)C1)c1ccccc1S2 (stereo not given) | 61.9% (inactive) | 82.1% (inactive) | 31.1% (inactive) | 82.1% (inactive) | 25.4% (inactive) | 51.7% (inactive) | 14.9% (inactive) | 35% (inactive) | 61.8% (inactive) | 3.47% (active)
12 | O=C(O)c1ccc2c3ccc(C(=O)O)c4c(C(=O)O)ccc(c5ccc(C(=O)O)c1c25)c43 | 87.8% (inactive) | 92.2% (inactive) | 100% (inactive) | 92.4% (inactive) | 96.5% (inactive) | 112% (inactive) | 95.3% (inactive) | – | 107% (inactive) | 104% (inactive)
13 | Nc1ccc2ccc(NS(=O)(=O)N3CCCCC3)cc2c1 | 43.8% (inactive) | 15.2% (inactive) | 50.9% (inactive) | 35.4% (inactive) | 7.56% (active) | 68% (inactive) | 47.5% (inactive) | – | 30.7% (inactive) | -40.9% (active)
14 | CCc1ccc(OC(=O)CCl)cc1 | 96.7% (inactive) | 97% (inactive) | 102% (inactive) | 110% (inactive) | 106% (inactive) | 101% (inactive) | 102% (inactive) | – | 104% (inactive) | 111% (inactive)
15 | O=C1C=CC(=O)N1Cc1ccco1 | 81.7% (inactive) | 97.1% (inactive) | 85.1% (inactive) | 94.7% (inactive) | 50.9% (inactive) | 102% (inactive) | 67.8% (inactive) | – | 104% (inactive) | 89.2% (inactive)
16 | Cc1cc(O)c(C(C)C)cc1N=O | 95.4% (inactive) and 111% (inactive) | 99.6% (inactive) and 108% (inactive) | 115% (inactive) and 104% (inactive) | 103% (inactive) and 99.4% (inactive) | 115% (inactive) | 79.7% (inactive) | 93.8% (inactive) and 74.7% (inactive) | – | 98.6% (inactive) and 103% (inactive) | 106% (inactive) and 112% (inactive)
